In the library only some 1.9% were active in any assay of this set; here they are far more common.
aDG glyco up – alpha-DG glycosylation activation. Pro5-aDG cells, alpha-DG glycosylation AlphaScreen (IIH6); 0% Pro5, 100% B10-LARGE cell signal. activation, % at 10 µM. hit rate 0.22% among 360,000. AID 624168;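 active = activation of at least 8% versus controls, or a plate z-score of at least 8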;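 note: Pro5 are CHO cells carrying HIG-tagged alpha-DG that lacks glycosylation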
ZTA counter – blocks Epstein-Barr virus ZTA, an EBNA-1 counter-screen; ZTA-DNA binding, fluorescence polarization; inhibition, % at 11 µM; hit rate 0.15% among 320,000; AID 2234; in the data active = inhibition above about 33%
Target sequence (P03206 whole entry, looked up): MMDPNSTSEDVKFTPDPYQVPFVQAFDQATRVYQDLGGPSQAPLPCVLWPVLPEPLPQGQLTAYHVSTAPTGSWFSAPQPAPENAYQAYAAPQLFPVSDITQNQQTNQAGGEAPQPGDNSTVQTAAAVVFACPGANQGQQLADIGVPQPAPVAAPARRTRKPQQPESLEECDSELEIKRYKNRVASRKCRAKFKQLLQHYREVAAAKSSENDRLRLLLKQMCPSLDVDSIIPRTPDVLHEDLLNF
NR1D1 modulator – modulators of human Rev-erb alpha DNA binding; P20393; hit rate 0.79% among 370,000; activity, % at 10 µM; Rev-erbα–FITC-DNA binding, fluorescence polarization, 90 min;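 active = activity above about 14%, limit read from the data; passing the limit was not always enough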
p47phox inh – p47phox (human) inhibition | P14598 | hit rate 0.53% among 220,000 | p47phox/p22phox peptide binding, fluorescence polarization, 2 h | inhibition, % at 24.7 µM | AID 1274;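 active = inhibition above about 30%, limit read from the data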
Target sequence (P14598 whole entry, looked up): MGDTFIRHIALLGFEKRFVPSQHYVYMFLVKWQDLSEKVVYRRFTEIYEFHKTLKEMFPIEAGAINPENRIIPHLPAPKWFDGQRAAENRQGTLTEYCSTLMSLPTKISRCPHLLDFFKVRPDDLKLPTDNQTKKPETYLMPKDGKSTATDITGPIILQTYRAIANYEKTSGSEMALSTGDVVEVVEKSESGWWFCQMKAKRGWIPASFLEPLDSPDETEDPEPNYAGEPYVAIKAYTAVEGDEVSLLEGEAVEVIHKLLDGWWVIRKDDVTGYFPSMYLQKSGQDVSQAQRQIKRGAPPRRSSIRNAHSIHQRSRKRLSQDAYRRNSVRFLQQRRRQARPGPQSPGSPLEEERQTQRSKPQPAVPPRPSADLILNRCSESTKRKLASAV
PG9 binder – binds the HIV-1 gp120 antibody PG9 | TR-FRET gp120-PG9 antibody binding | inhibition, % at 6.7 µM | hit rate 0.43% among 360,000; in the data active = inhibition above about 8.5%
EBNA-1 inhibitor – blocks EBNA-1 binding to DNA; EBNA-1 DNA binding, fluorescence polarization; hit rate 0.34% among 300,000; inhibition, % at 14.8 µM; in the data active = inhibition above about 28%
ZTA inh confirm – EBV ZTA DNA binding inhibition, confirmation. shares compounds with ZTA counter. Zta-ZRE DNA binding, fluorescence polarization. inhibition, % at 11.1 µM. hit rate 30% among 320;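 active = mean inhibition across triplicate runs above the hit threshold derived for the original primary screen, cut at about 33% in these data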
EBNA-1 counter – EBNA-1 DNA binding inhibition, counter-screen for ZTA; shares compounds with ZTA counter; fluorescence polarization; inhibition, % at 14.8 µM; 320 tested, under 10 active; call rule not given here
Large screens that a line does not name were inactive (follow-up assays come after a bar, where shown).

COc1cccc(-c2ccc(C#N)c(OC(=O)c3ccc(Cl)cc3)n2)c1	none
Cc1ccc(CNC(=O)OC(C)(C)C)c(/C=C/S(=O)(=O)NC2CCCC2)c1	none (no result: aDG glyco up, ZTA counter, p47phox inh, PG9 binder, EBNA-1 inhibitor)
Cc1ccccc1NC(=O)c1ccc(F)c(S(=O)(=O)N2CCN(c3ccccn3)CC2)c1	none (no result: PG9 binder)
COCCNC(=O)C[C@H]1CC[C@H]2[C@@H](COc3ccc(NS(=O)(=O)c4ccc(Cl)cc4)cc3C(=O)N2C)O1	none (no result: aDG glyco up, ZTA counter, p47phox inh, PG9 binder, EBNA-1 inhibitor)
Cc1cc2c(cc1C)C(c1ccccc1Br)CC(=O)N2 (stereo not given)	ZTA counter 33 | ZTA inh confirm inactive | EBNA-1 counter inactive
C#CCOCCOCCOCCNc1nc(N2CCN(C(=O)CCCCCCCCCCNC(=O)Cn3cc(CCCCCN)nn3)CC2)nc(N2CCN(C(=O)CCCCCCCCCCNC(=O)[C@@H](CCC(=O)O)n3cc(CCCCCN)nn3)CC2)n1	ZTA counter 61 (no result: NR1D1 modulator, p47phox inh, PG9 binder) | ZTA inh confirm inactive | EBNA-1 counter inactive
C#CCOCCOCCOCCNc1nc(N2CCN(C(=O)CCCCCCCCCCNC(=O)[C@H](CO)n3cc(CCCSC)nn3)CC2)nc(N2CCN(C(=O)CCCCCCCCCCNC(=O)[C@H](CCCN=C(N)N)n3cc(C[C@@H](C)CC)nn3)CC2)n1	ZTA counter 96 (no result: NR1D1 modulator, p47phox inh, PG9 binder) | ZTA inh confirm 69 | EBNA-1 counter inactive
COc1cccc(-c2cc(C(F)(F)F)n3ncc(C(=O)NCC4CCCO4)c3n2)c1 (stereo not given)	none
CN1CCc2c(sc3c2C(=O)NC(c2ccccn2)N3)C1 (stereo not given)	ZTA counter 40 | ZTA inh confirm inactive | EBNA-1 counter inactive
Cc1cc(C)c(S(C)(=O)=O)c(S(=O)(=O)c2ccc(Cl)cc2)n1	none
Cc1ccc(-c2cc(C(=O)NCCCN3CCOCC3)c3ccc(Cl)c(C)c3n2)cc1	ZTA counter 34 (no result: p47phox inh) | ZTA inh confirm inactive | EBNA-1 counter inactive
Cc1nc(N2CCN(C(=O)C3CCCCC3)CC2)c2c3c(sc2n1)CCCC3	none (no result: aDG glyco up, ZTA counter, p47phox inh, PG9 binder, EBNA-1 inhibitor)
Nc1nnnn1/N=C/c1ccc(F)cc1	ZTA counter 52 (no result: p47phox inh) | ZTA inh confirm inactive | EBNA-1 counter inactive
CCOC(=O)c1c(CSc2ccc(CC)cc2)oc2ccc(O)c(CN(C)C)c12	ZTA counter 34 (no result: p47phox inh) | ZTA inh confirm inactive | EBNA-1 counter inactive
Cc1c(Cc2ccccc2)sc(/N=C/c2ccc3ccccc3c2)c1C(N)=O	none (no result: NR1D1 modulator, PG9 binder)
COc1ccc(S(=O)(=O)Nc2cccc(C)n2)c2ccccc12	ZTA counter 34 | ZTA inh confirm inactive | EBNA-1 counter inactive
O=C(Cc1cccs1)N/N=C\c1ccccc1	none (no result: aDG glyco up, ZTA counter, p47phox inh, PG9 binder, EBNA-1 inhibitor)
O=C1N=C(N2CCC(Cc3ccccc3)CC2)S/C1=C/c1cn[nH]c1-c1ccccc1	none
CCOc1cc(NC(=S)NC)c(OCC)cc1NC(=O)c1cccs1	none
N#C/C(=C/c1ccc(-c2cc(C(=O)O)cc(C(=O)O)c2)o1)c1nc2ccccc2s1	ZTA counter 61 (no result: aDG glyco up, NR1D1 modulator, PG9 binder) | ZTA inh confirm inactive | EBNA-1 counter inactive
CC(C)(C)NCC(O)CSc1nc(-c2ccc(C(N)=O)s2)cs1 (stereo not given)	none (no result: aDG glyco up, ZTA counter, p47phox inh, PG9 binder, EBNA-1 inhibitor)
CCOC(=O)C1(Cc2ccccc2)CCN(Cc2cccn2-c2nccs2)CC1	ZTA counter 34 | ZTA inh confirm inactive | EBNA-1 counter inactive
O=C(Nc1cccc2ccccc12)NC1CCCCC1O (stereo not given)	ZTA counter 58 (no result: p47phox inh) | ZTA inh confirm inactive | EBNA-1 counter inactive
O=C1N=C(N2CCN(c3ccccc3)CC2)S/C1=C\c1ccco1	none
COc1ccc(NS(=O)(=O)c2ccc3c(c2)[C@H]2C=CC[C@H]2[C@@H](c2ccc(C(=O)O)cc2)N3)cc1	ZTA counter 35 (no result: p47phox inh) | ZTA inh confirm 48 | EBNA-1 counter inactive
COc1ccccc1[C@@H]1C(c2ccccc2)=NN(c2ccc(Br)cc2)[C@H]1C(=O)N1CCOC1=O	none (no result: ZTA counter, p47phox inh, EBNA-1 inhibitor)
O=C1CSc2ccc(C(=O)N3CCCC(C(=O)N4CCCN(Cc5ccccc5)CC4)C3)cc2N1 (stereo not given)	none (no result: aDG glyco up, ZTA counter, p47phox inh, PG9 binder, EBNA-1 inhibitor)
COc1ccc2c(c1)c(-c1csc(N)n1)c(C)n2C	none (no result: p47phox inh)
C#CCOCCOCCOCCNc1nc(N2CCN(C(=O)CCCCCCCCCCNC(=O)Cn3cc(CCCCCN)nn3)CC2)nc(N2CCN(C(=O)CCCCCCCCCCNC(=O)[C@@H](CCSC)n3cc(CCO)nn3)CC2)n1	ZTA counter 80 (no result: NR1D1 modulator, p47phox inh, PG9 binder) | ZTA inh confirm inactive | EBNA-1 counter inactive
CCN(CCO)c1ccc(NC(=S)Nc2cccc(S(=O)(=O)N(C)C)c2)cc1	ZTA counter 41 | ZTA inh confirm inactive | EBNA-1 counter inactive
O=C(O)c1cccc(-n2cccc2/C=C/[N+](=O)[O-])c1	ZTA counter 56 | ZTA inh confirm inactive | EBNA-1 counter inactive
Cc1ccc(S(=O)(=O)N2CCOCC2)cc1NC(=O)c1cc(-c2ccccn2)nc2ccccc12	none
C#CCOCCOCCOCCNc1nc(N2CCN(C(=O)CCCCCCCCCCNC(=O)Cn3cc(CCCCCN)nn3)CC2)nc(N2CCN(C(=O)CCCCCCCCCCNC(=O)Cn3cc(CCCCCN)nn3)CC2)n1	ZTA counter 49 (no result: NR1D1 modulator, p47phox inh, PG9 binder) | ZTA inh confirm 38 | EBNA-1 counter inactive
CCOc1ccc(NC(=O)c2cn(-c3ccc(OCC)cc3)c(=O)c3cc(OC)c(OC)cc23)cc1	none
Nc1nnnn1/N=C/c1ccc(Br)cc1	none (no result: ZTA counter, p47phox inh, EBNA-1 inhibitor)
CCN1CCN(Cc2ccc(NC(=O)c3cc(NC(=O)c4cc5cccc(OC)c5o4)cc(OC)c3)cc2C(F)(F)F)CC1	ZTA counter 37, p47phox inh 57 | ZTA inh confirm inactive | EBNA-1 counter inactive
C#CCOCCOCCOCCNc1nc(N2CCN(C(=O)CCCCCCCCCCNC(=O)Cn3cc(C[C@@H](C)O)nn3)CC2)nc(N2CCN(C(=O)CCCCCCCCCCNC(=O)[C@H](CCCN=C(N)N)n3cc(C[C@@H](C)CC)nn3)CC2)n1	ZTA counter 56 (no result: NR1D1 modulator, p47phox inh, PG9 binder) | ZTA inh confirm inactive | EBNA-1 counter inactive
O=C1CC(=O)N(Cc2ccco2)C(=S)N1	ZTA counter 55 (no result: NR1D1 modulator, PG9 binder) | ZTA inh confirm inactive | EBNA-1 counter inactive
CCOC(=O)c1c(NC(=O)Cn2nc(C(=O)O)c3ccccc3c2=O)sc(CC)c1C	ZTA counter 36 | ZTA inh confirm inactive | EBNA-1 counter inactive
CN(CCc1ccccn1)C(=O)c1cc2ccccn2n1	none (no result: aDG glyco up, ZTA counter, p47phox inh, PG9 binder, EBNA-1 inhibitor)
O=C(CSc1nc(-c2ccco2)cc(C(F)(F)F)n1)NN1CCOCC1	none
CCOc1ccc(N2C(=O)/C(=C/c3ccccc3)N=C2SC)cc1	ZTA counter 42 | ZTA inh confirm inactive | EBNA-1 counter inactive
O=C(O)CSc1cnc2ccccc2n1	none
O=C(NCCc1ccccc1)OCc1cn(Cc2cccc(C(F)(F)F)c2)nn1	none (no result: aDG glyco up, ZTA counter, p47phox inh, PG9 binder, EBNA-1 inhibitor)
